Records with an inconclusive call do not appear. The source made the active and inactive calls. Calls come from the whole dose curve; as a rule, active = well fitted curve in the direction sought with a large enough effect; inconclusive = small, poorly fitted or top-dose-only effect, or another doubt; inactive = no such curve, though single readings can be large; an effect the other way counts as inactive or inconclusive.

Experiment [1] is described as follows: Confirmation and Secondary Assay for Modulators of Hemoglobin Beta Chain Splicing at IVS2 705 locus (AID 930).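 Note: HeLa cells stably expressing the EGFP-705 splicing reporter; GFP fluorescence per well restored by corrected splicing of the IVS2-705 intron in EGFP; series mostly up to about 46 µM.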 In a few lines:
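Stable HeLa line with EGFP disrupted by mutant beta-globin intron 2 (705). Overnight attachment, then 2 days of compound at 37C, 5% CO2. Signal: peak GFP intensity summed over objects 5-250 µm.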

Experiment [2] in a line: MultiTox-Fluor Cytotoxicity Assay - LYMP1-001 - Dead Cells (AID 946). In a few lines:
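Cytotoxicity as increased dead-cell protease fluorescence (bis-AAF-R110, 485/520 nm), read 60 min after MultiTox-Fluor reagent. Human lymphoblastoid line exposed 16 h; Hill-fitted AC50, with DMSO as 0% and 15 uM tetraoctylammonium bromide as 100%.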

Experiment [3] can be described thus: MultiTox-Fluor Cytotoxicity Assay - LYMP1-001 - Live Cells (AID 947).
Experiment [4] in a line: Cell Viability - LYMP1-002 - Assay at 16 hr (AID 948). In a few lines:
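Acute cytotoxicity is scored as a concentration-dependent fall in intracellular ATP in a human lymphoblastoid line (LYMP1-002) after 16 hr compound exposure at 37 C, measured by luciferase luminescence.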

The nature of experiment [5]: MultiTox-Fluor Cytotoxicity Assay - LYMP1-002 - Live Cells (AID 955).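 Note: cells exposed to compound for 16 hours.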 In a few lines:
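Human lymphoblastoid LYMP1-002 cells, 2500/well, treated 16 h at 37 C in complete medium. Live-cell protease activity via GF-AFC fluorescence (Ex/Em 405/510) after 60 min reagent incubation; AC50 from Hill fits.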

Experiment [6] is described as follows: MultiTox-Fluor Cytotoxicity Assay - LYMP1-002 - Dead Cells (AID 960). Note: nearly all actives have a fitted effect of over 60% in size. In a few lines:
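Human lymphoblastoid LYMP1-002 cells, 2500/well, treated 16 h at 37 C; dead-cell protease cleavage of bis-AAF-R110 read by fluorescence (485/520); normalized to DMSO and 15 uM tetraoctylammonium bromide; AC50 from Hill fit.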

Experiment [7] can be described thus: MultiTox-Fluor Cytotoxicity Assay - LYMP1-003 - Dead Cells (AID 961). Note: nearly all actives have a fitted effect of over 70% in size. In a few lines:
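Dead-cell protease release, detected as bis-AAF-R110 fluorescence at 485/520 nm, was measured in LYMP1-003 cells after 16 h compound treatment at 37 C. AC50 values came from Hill-modeled qHTS curves normalized to DMSO (0%) and 15 uM tetraoctylammonium bromide (100%).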

A short description of experiment [8]: MultiTox-Fluor Cytotoxicity Assay - LYMP1-003 - Live Cells (AID 962).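 Note: cells exposed to compound for 16 hours at 37 °C; cytotoxic hits lower the live-cell protease signal.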 In a few lines:
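LYMP1-003 lymphoblastoid cells, 2500/well in complete medium, treated 16 h at 37 C; live-cell protease cleavage of GF-AFC read by fluorescence (Ex/Em 405/510) after 60 min reagent; AC50 from Hill fits of concentration-response.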

The nature of experiment [9]: Cell Viability - LYMP1-003 - Assay at 24 hr (AID 963). In a few lines: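 Human lymphoblastoid LYMP1-003 cells, 2500/well, treated 24 h at 37 C in complete medium. Viability read as intracellular ATP by CellTiter-Glo luminescence after 30 min at room temperature; AC50 from Hill-equation fits of qHTS concentration-response.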
Experiment [10] in a line: Cell Viability - LYMP1-003 - Assay at 40 hr (AID 964). Note: series mostly up to about 92 µM; nearly all actives have a fitted effect of over 60% in size. In a few lines: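 LYMP1-003 human lymphoblastoid cells, 2500/well, preincubated 5 h at 37 C, then treated with compound for 40 h at 37 C. Intracellular ATP read by CellTiter-Glo luminescence after 30 min at room temperature; AC50 from Hill-equation fits.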

On to `CS(=O)(=O)c1ccc(C2=C(c3ccccc3)C(=O)OC2)cc1`, for which the compound was classed as inactive in [1].
Still for that read-out and setting: for `COc1ccc2ccc(=O)oc2c1CC=C(C)C` the value was “inactive”; for `O=C1C(CCC(O)c2ccc(F)cc2)C(c2ccc(O)cc2)N1c1ccc(F)cc1` (centres undefined), “inactive”.
With `C[C@@H]1C[C@H]2[C@@H]3CCC4=CC(=O)C=C[C@]4(C)[C@@]3(F)[C@@H](O)C[C@]2(C)[C@@]1(O)C(=O)CO`, the result in experiment [2], in experiment [3], in experiment [4], in experiment [5], in [6] and in experiment [7] was inactive. Further, the compound was classed as inactive in experiment [8], in [9] and in experiment [10].
As for `COc1ccnc(CS(=O)c2nc3ccc(OC(F)F)cc3[nH]2)c1OC` (centres undefined), the call in [1] was inactive.
Same read-out and setting: the entry for `OC(c1cc(C(F)(F)F)nc2c(C(F)(F)F)cccc12)C1CCCCN1` (centres undefined) is “inactive”.
Still for that read-out and setting: for `CC(NCCc1ccc(O)cc1)C(O)c1ccc(O)cc1` (centres undefined) the value was “inactive”; for `CCC(c1ccc(O)cc1)C(CC)c1ccc(O)cc1` (centres undefined), “inactive”.
The same measure, in the same setting: the entry for `CC1(C)OC2CC3C4CC(F)C5=CC(=O)C=CC5(C)C4C(O)CC3(C)[C@]2(C(=O)CO)O1` (some centres undefined) is “inactive”; for `Cc1cc2nc3c(=O)[nH]c(=O)nc-3n(CC(O)C(O)C(O)CO)c2cc1C` (centres undefined) it is “inactive”.
Turning to `NCC1CCC(C(=O)O)CC1` (centres undefined), the compound was classed as inactive in experiment [1].

For the origin of these results see PubChem BioAssay (NCATS).
